# Screening data: PubChem, National Center for Advancing Translational Sciences (NCATS)
# Lassa entry inh: Lassa virus entry inhibition | Lassa virus pseudotype entry inhibition, cell reporter | Potency, µM (top dose mostly 37.9 µM), most hits filed as inhibitors | 300,000 compounds, 1.2% hits; calls by dose curve; tested in HEK293 cells; note: nearly all actives have a fitted effect of over 50% in size
# Pf growth 96h: P. falciparum growth inhibition at 96 hours | P. falciparum luciferase reporter growth, 96 h | Potency, µM (doses to about 28.7 µM), most hits filed as inhibitors | 320,000 compounds, 6.9% hits
#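 Erythrocytes infected with luciferase-expressing P. falciparum were dispensed at 2% hematocrit and 0.05% parasitemia (final), then incubated with compounds 96 hours at 37 C in 5% CO2. Luminescence after detection reagent addition reported growth.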
# HCMV antiviral: human cytomegalovirus inhibition; HFF cells, HCMV-luciferase reporter, 72 h; active compounds read low; 410,000 compounds, 4.5% hits; activity change, negative = inhibition, % at 57.5 µM; in the data active = activity change below about -60%; inconclusive = no clear call, values can overlap the other calls; inactive = above about -39%
#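 After 16 h attachment at 37C, HFF cells received test compound and HCMV-luciferase (1 PFU/cell); reporter luminescence read 72 h later, data normalized against buffer-only and known inhibitor Salinomycin.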
# HCV inh: inhibitors of hepatitis C virus infection. Huh7.5.1 HCVcc-Cre infection, luciferase reporter, 44 h. Potency, µM (series often up to 41.8 µM), hits mostly inhibitors. 340,000 compounds, 3.4% hits. AID 651820
#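 After 44 h co-culture of compound, cells and HCVcc-Cre (~0.5 moi), substrate is added for 15 min at room temperature and luciferase measured over 15 sec. Cells were seeded at 1,000/well and pre-cultured 4 h.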
# Marburg entry inh: blocks Marburg virus binding to or entry into cells | Marburg virus pseudotyped entry inhibition, cell reporter | Potency, µM (titrated, usually from 37.8 µM), usual class: inhibitors | 300,000 compounds, 1.8% hits | AID 540276; calls by dose curve; tested in HEK293 cells
# Pf growth 48h: P. falciparum growth inhibition at 48 hours (one generation). P. falciparum luciferase growth in erythrocytes, 48 h. Potency, µM (titrated, usually from 28.7 µM), most hits filed as inhibitors. 310,000 compounds, 5.9% hits
#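 Cell-based growth assay: transgenic P. falciparum expressing firefly luciferase, cultured in red cells within RPMI 1640 containing 0.5% w/v Albumax, 24 mM bicarbonate and gentamycin. A drop in luciferase activity indicates inhibition.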
# A number is an active result; – = inactive; ? = inconclusive; · = no result shown. Sampled rows, rich in hits. Any-hit rate of the full collection: about 14%. Unless noted, calls come from the whole dose curve; as a rule, active = well fitted inhibition curve with a large enough effect; inconclusive = small, poorly fitted or top-dose-only effect, or another doubt; inactive = no such curve, though single readings can be large or run the other way.
SMILES,Lassa entry inh,Pf growth 96h,HCMV antiviral,HCV inh,Marburg entry inh,Pf growth 48h
O=C(NCc1ccccc1)C(c1ccc(C(F)(F)F)cc1)n1c(=O)c(-c2cc3ccccc3[nH]2)nc2ccccc21 (centres undefined),·,·,–,·,·,·
CCCNC(=O)C1(C)CCN1C(=O)c1ccccc1CCc1ccccc1 (centres undefined),·,·,-61,·,·,·
CCN(Cc1cnn(C)c1)C(=O)c1ccc2nc(Cc3ccccc3F)oc2c1,·,·,–,·,·,·
Cc1ccccc1OCCn1c(S(=O)(=O)O)nc2c(N)ncnc21,?,–,–,–,–,–
Cc1ccc(C(=O)/C=C/c2cn(CC(O)CN3CCOCC3)c3ccccc23)cc1 (centres undefined),–,11.7µM,–,?,?,?
Cc1ccc(C)c(NC(=O)Cn2nc(C)c3nn(-c4ccc(Cl)cc4)c(C)c3c2=O)c1,?,·,–,·,·,·
CCN(CCCNC(=O)c1nn(-c2ccc(OC)cc2)c(=O)c2c1c1ccccc1n2C)c1ccccc1,–,·,–,·,–,·
COc1ccc(CN2C(=O)C(CC(=O)NC3CCCC3)CC(C(=O)N(C(C)C)C(C)C)=C2C)cc1 (centres undefined),·,·,–,·,·,·
CCOC(=O)N1CCN(C(=O)c2ccc(Cn3c(=S)[nH]c4ccc(Br)cc4c3=O)cc2)CC1,4µM,3.7µM,-95,?,?,12µM
CC(=O)Nc1nc(-c2ccc3c(c2)CCO3)cs1,·,–,-76.2,–,·,–
CCN1CCc2c(C#N)c(N3CCCCC3)nc(NCc3ccccc3)c2C1,–,2.6µM,–,–,?,?
COc1cc(N=Nc2c(O)c3ccccc3[nH]c2=O)c(OC)cc1N=Nc1ccccc1,–,2.33µM,·,–,–,3.29µM
CCOc1ccccc1N(CC(=O)N1CCOCC1)S(=O)(=O)c1ccc(SC)cc1,5.6µM,–,–,–,?,–
Cc1cc(NC(=O)/C=C/c2ccc(F)cc2)n(-c2nc3ccccc3[nH]2)n1,–,–,–,?,–,?
Cc1cc(C)cc(N(CCC#N)C(=O)COC(=O)c2ccc(OCc3c(C)noc3C)cc2)c1,–,10µM,–,?,?,?
COc1ccc(NC(=O)CCc2nc3cccnc3n2-c2ccccc2)cc1Cl,–,·,–,·,?,·
C=CCn1c(-c2ccc([N+](=O)[O-])cc2)n[nH]c1=S,?,2.33µM,–,–,–,–
O=C(C1CCCN(c2ncnc3c2nc2n3CCCCC2)C1)N1CCN(c2ccccc2F)CC1 (centres undefined),?,–,–,?,?,?
CC(=O)N1CCSc2ccc(S(=O)(=O)NCCc3ccc(Cl)cc3)cc21,·,?,-60.1,11.2µM,·,–
COc1ccc(C(=O)N(Cc2ccccc2)c2cccc(C)c2)cc1,·,–,-60.2,–,·,–
C/C(NCCN1CCOCC1)=C(\C#N)C(N)=O,–,1.7µM,–,–,–,–
COc1ccc(N2C(=O)CC(Cc3ccccc3OC)C2=O)cc1 (centres undefined),–,?,–,–,?,–
CCOc1ccc(NC(=O)COC(=O)c2ccc3c(c2)OCCO3)cc1,·,?,–,–,·,?
COc1ccc(C(CNC(=O)c2cccc(S(=O)(=O)N3CCCC3)c2)N2CCCC2)cc1 (centres undefined),·,?,–,?,·,?
O=C1NC2C(=CC(O)C(O)C2O)c2cc3c(cc21)OCO3 (centres undefined),1µM,·,-77,0.56µM,?,·
O=C(O)CCc1nnc2cnc3ccccc3n12,–,·,–,·,?,·
CCOc1cc(/C=C/c2ccc3cccc([N+](=O)[O-])c3n2)ccc1OCC(=O)N(C)C,·,?,-109.2,?,?,?
COc1ccc(C2CC(=O)c3cnc(NC(=O)c4ccccc4OC)nc3C2)c(OC)c1 (centres undefined),?,9.3µM,–,?,–,?
O=C(c1ccc(Cl)cc1)c1ccccc1C(=O)N1CCOCC1,–,–,–,–,–,–
